Compounds with a hit are over-represented: about 4.3% of the library has one in this group of screens.
ADAM17 inh: inhibitors of human ADAM17; 0.83% of 370,000 active; P78536; recombinant ADAM17, EDANS/DABCYL FRET peptide cleavage; inhibition, % at 6.95 µM; AID 720648;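 active = inhibition above the mean of compounds lying between control limits plus 3 SD, set per campaign, cut at about 8.5% in these data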
GRIN3A LBD mod: NR3A (human) ligand-binding domain modulation. 2.5% of 340,000 active. NR3A LBD differential scanning fluorimetry, Tm shift; 0% = protein alone, 100% = glycine-bound protein. Tm shift relative to glycine control, % at 25 µM;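 active = melting temperature shift of at least 10% of the positive control shift, at one fixed dose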
ADAM10 inh: inhibitors of human ADAM10 | inhibition, % at 7 µM | recombinant ADAM10, EDANS/DABCYL FRET peptide cleavage, 3 h | 0.62% of 370,000 active | AID 720582;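 active = inhibition above a per-campaign cutoff equal to the mean of compounds falling between control-based bounds plus 3 SD, cut at about 20% in these data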
Target sequence (O14672 214-748 limits assumed): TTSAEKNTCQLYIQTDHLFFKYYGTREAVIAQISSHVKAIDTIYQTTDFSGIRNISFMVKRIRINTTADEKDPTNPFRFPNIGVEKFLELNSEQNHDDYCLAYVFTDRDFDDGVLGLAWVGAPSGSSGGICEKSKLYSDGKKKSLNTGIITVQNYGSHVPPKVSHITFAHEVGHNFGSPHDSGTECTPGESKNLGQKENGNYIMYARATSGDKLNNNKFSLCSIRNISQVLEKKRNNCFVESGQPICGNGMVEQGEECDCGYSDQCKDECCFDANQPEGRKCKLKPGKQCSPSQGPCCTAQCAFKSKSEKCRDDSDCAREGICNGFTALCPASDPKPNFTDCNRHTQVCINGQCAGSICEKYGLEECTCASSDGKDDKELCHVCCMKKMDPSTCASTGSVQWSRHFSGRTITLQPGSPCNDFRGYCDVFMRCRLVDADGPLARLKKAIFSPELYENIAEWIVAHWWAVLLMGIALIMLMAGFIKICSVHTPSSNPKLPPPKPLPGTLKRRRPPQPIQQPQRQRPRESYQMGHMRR
FAS-TE inh: FAS thioesterase (human) inhibition; inhibition, % at 15 µM; 0.67% of 360,000 active; recombinant FAS-TE, OMFH fluorogenic substrate, fluorescence endpoint; AID 602261;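 active = compounds whose normalised, plate-corrected inhibition of enzyme fluorescence in the single-dose primary screen is 50% or more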
sPLA2-III inh: Inhibits HGIII-sPLA2 liposome hydrolysis, primary screen. QFRET BODIPY PC-A2 liposome hydrolysis, fluorescence. 0.56% of 370,000 active. inhibition, % at 12.2 µM;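 active = inhibition above mean plus 3 SD of compounds lying within the high and low control bounds, cut at about 19% in these data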
FAS-TE conf: FAS thioesterase (human) inhibition, confirmation | shares compounds with FAS-TE inh | recombinant FAS-TE, OMFH fluorogenic substrate, fluorescence | inhibition, % at 15 µM | 45% of 2,300 active | AID 624325;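 active = compounds inhibiting the enzyme by at least 50% at 15 µM in any one of the replicates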
ADAM10 confirm: human ADAM10 inhibition, confirmation; shares compounds with ADAM10 inh; ADAM10 QFRET peptide cleavage, EDANS fluorescence; inhibition, % at 6.95 µM; 1% of 2,100 active;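 active = inhibition above about 20% chosen separately for each screening run, limit read from the data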
ADAM17 counter: counter-screen for ADAM10 exosite inhibitors: inhibitors of human ADAM17; shares compounds with ADAM10 inh; ADAM17 QFRET peptide cleavage, EDANS fluorescence; inhibition, % at 6.95 µM; 0.5% of 2,100 active;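 active = mean triplicate inhibition above the solvent-only control wells' mean plus 3 SD, cut at about 12% in these data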
ADAM10 ctr: inhibits human ADAM10 in ADAM17 exosite counter-screen. shares compounds with ADAM17 inh. recombinant ADAM10, EDANS/DABCYL FRET peptide cleavage, 3 h. inhibition, % at 6.95 µM. 47% of 2,900 active;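 active = mean inhibition over the triplicate runs exceeds the activity threshold set in the earlier primary screen, cut at about 20% in these data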
ADAM17 confirm: human ADAM17 inhibition, confirmation. inhibition, % at 6.95 µM. AID 743257. 65% of 2,900 active. shares compounds with ADAM17 inh. recombinant ADAM17, EDANS/DABCYL QFRET peptide cleavage;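 active = mean inhibition across replicates above the hit cutoff set in the primary screen, cut at about 8.5% in these data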
Hits are given with their value; 0 = inactive; - = no result shown.

SMILES	ADAM17 inh	GRIN3A LBD mod	ADAM10 inh	FAS-TE inh	sPLA2-III inh	FAS-TE conf	ADAM10 confirm	ADAM17 counter	ADAM10 ctr	ADAM17 confirm
COc1ccc2c(c1)OC[C@H]1[C@H]2N2C(=O)CN(Cc3ccc(Cl)cc3)C(=O)[C@@]2(C)[C@H]1c1ccccc1	9.9	0	0	74.9	0	0	-	-	28.9	13.3
C[C@@H]1CN([C@H](C)CO)C(=O)c2cc(NC(=O)Nc3ccc(F)cc3)ccc2O[C@@H](C)CCCCO[C@H]1CN(C)S(=O)(=O)c1cccs1	8.9	-	30.1	81.2	0	77.8	0	0	41.6	21.4
CN(C(=O)Nc1ccc(Cl)cc1Cl)[C@H]1c2cc(Br)ccc2OC[C@H]1CO	14.8	0	26.8	50.2	0	49.7	0	0	27.7	12.1
Cc1ccc(CN2CC(=O)N3[C@H]4c5cc(Cl)ccc5OC[C@@H]4[C@H](c4ccccc4)[C@]3(C)C2=O)cc1	9.4	0	0	83.5	0	0	-	-	0	0
O=C(OCc1csc(Nc2ccccc2)n1)c1ccc(Cl)cc1	12.1	10.7	23.5	51.7	0	0	0	0	44.9	18.4
NC(=O)[C@H]1CC2(CC(c3cccc(NC(=O)COc4ccc(Cl)cc4)c3)=NO2)CN1C(=O)C(c1ccccc1)c1ccccc1 (some centres not stated)	11.5	11.5	30.6	73.0	0	0	0	0	30.3	14.5
C=CCN1C(=O)[C@@H](CC(=O)N2CCSCC2)[C@]2(C(=O)OCC)CCCCC/C=C/12	0	-	0	-	0	-	-	-	-	-
Cc1cccc(NC(=O)NNC(=O)c2ccc3ccccc3c2)c1	0	0	0	0	0	-	-	-	-	-
CC(C)C[C@H]1COc2cc(N3CCCC3)ccc2S(=O)(=O)N1	0	-	0	-	0	-	-	-	-	-
Cc1ccc(S(=O)(=O)Nc2ccc(-c3csc(-c4ccccc4)n3)cc2)cc1	15.5	24.4	31.1	72.3	0	0	0	0	24.1	19.8
Cc1cccc(NS(=O)(=O)c2ccc3[nH]c(=O)cc(C(=O)OC(C)C(=O)Nc4ccc([N+](=O)[O-])cc4)c3c2)c1 (configuration not stated)	15.4	11.1	25.4	87.4	0	93.0	0	0	0	11.6
O=S1(=O)CCN(Cc2ccc(Cl)c(Cl)c2)CC1	0	0	0	0	0	-	-	-	-	-
FC(F)(F)c1ccccc1NC(=S)OCCN1CCCC12CCC(c1ccccc1)CC2 (configuration not stated)	0	-	0	-	0	-	-	-	-	-
O=C1OCCN1C(=O)[C@H]1[C@H](c2ccc([N+](=O)[O-])cc2)C(c2ccccc2)=NN1c1ccc(Br)cc1	10.7	0	0	90.0	0	0	-	-	0	11.7
COc1ccc([C@@H]2[C@@H]3C(=O)N(C(C)(C)C)C(=O)[C@@H]3[C@]3(CC(C)C)C(=O)N(c4cccc(Br)c4)C(=O)N23)cc1	10.1	0	26.7	57.9	0	0	0	0	23.2	15.6
Clc1ccc(CN2CCN(c3ncc(Cc4ccccc4)cn3)CC2)cc1	0	-	0	-	0	-	-	-	-	-
CCOc1ccc(NS(=O)(=O)c2ccc3[nH]c(=O)cc(C(=O)O)c3c2)cc1	0	0	0	0	0	-	-	-	-	-
CCN1C(=O)[C@H]2[C@@H](c3ccc(C)cc3)N3C(=O)N(c4cccc(F)c4)C(=O)[C@@]3(Cc3ccc(Cl)cc3)[C@H]2C1=O	0	0	0	0	0	-	-	-	-	-
CCN(c1ccc(OC)cc1)S(=O)(=O)c1nnc(NC(=O)C(C)C)s1	0	0	0	0	0	-	-	-	-	-
O=S(=O)(Nc1ccc2c(c1)OCCO2)c1ccc2oc3ccccc3c2c1	11.2	0	23.6	62.2	0	47.3	0	0	25.7	14.0
CCN1C(=O)[C@@H]2[C@@H](c3ccc(-c4ccc(OC)cc4)c(OC)c3)N3CCCC[C@@]3(C(=O)OC)[C@@H]2C1=O	9.3	0	0	51.0	0	0	-	-	0	0
CNC(=O)CC1C(=O)N(c2ccc(Cl)cc2)C(=S)N1NC(=O)c1cccc(F)c1 (configuration not stated)	0	0	0	0	0	-	-	-	-	-
COc1cccc(/C=N/NC(=O)CSc2ccccc2C)c1O	0	0	0	0	0	-	-	-	-	-
C[C@H](CO)N1C[C@H](C)[C@@H](CN(C)C(=O)Nc2ccccc2)Oc2c(NC(=O)Nc3ccc(C(F)(F)F)cc3)cccc2C1=O	12.4	28.3	25.6	83.3	0	92.0	0	0	36.6	19.3
CCOC1=C2[C@@H](CN(S(=O)(=O)c3ccc(C)cc3)[C@H]2c2cccc3ccccc23)[C@H]2C(=O)N(Cc3ccccc3)C(=O)[C@H]2C1	8.8	-	25.0	59.5	0	0	0	0	21.2	14.1
SMILES	ADAM17 inh	GRIN3A LBD mod	ADAM10 inh	FAS-TE inh	sPLA2-III inh	FAS-TE conf	ADAM10 confirm	ADAM17 counter	ADAM10 ctr	ADAM17 confirm
O=C(C=Cc1ccccc1)c1c[nH]c2ccccc2c1=O	0	0	0	0	0	-	-	-	-	-
COc1ccc(CNC2CCC23CCC(c2ccccc2)CC3)cc1OC (configuration not stated)	0	-	0	-	0	-	-	-	-	-
COc1ccc(-n2c(SCC(=O)Nc3ccc(Oc4ccccc4)cc3)nnc2-c2cccnc2)cc1	0	-	0	-	0	-	-	-	-	-
Cc1ccc(C(=O)CC2C(=O)N(c3ccccc3)C(=S)N2c2ccccc2)cc1 (configuration not stated)	9.3	0	0	52.8	0	0	-	-	44.5	18.7
Cc1ccccc1Cn1cc(CN2[C@@H](C)COc3cc(Br)ccc3S2(=O)=O)nn1	0	-	0	-	0	-	-	-	-	-
O=C(c1ccncc1)N(c1ccc2oc3c(c2c1)CCCC3)S(=O)(=O)c1ccc(F)cc1	8.8	0	0	64.7	0	0	-	-	0	0
Fc1c(F)c(C(F)(F)F)c(F)c(F)c1N/N=C\c1cccs1	9.8	22.4	24.3	62.6	0	50.8	0	0	32.1	18.6
O=C(c1cc(Cl)cc(Cl)c1)N1CC[C@H]2[C@H](CCCN2Cc2cc(F)cc(F)c2)C1	0	-	0	-	0	-	-	-	-	-

Assay outcomes as filed in PubChem.
